# Results reported in publication PMC7862700, “An all-to-all approach to the identification of sequence-specific readers for epigenetic DNA modifications on cytosine”.
# What was measured:
# Test in all cases: DAPPL (digital affinity profiling via proximity ligation, sequencing); 10 mM Tris-HCl pH 7.5, 50 mM NaCl, 1 mM DTT, 4% glycerol, room temperature, 30 min; GST-TFs on glutathione beads, 16-mer random dsDNA library, 0.1% formaldehyde crosslink after washing; high values mean tight binding
# Details in all cases: protein: recombinant; tags: N-terminal GST; dsDNA, one strand shown
# ELK4 = target: T1, ELK4 (Homo sapiens, UniProt P28324-2 1-405)
# T1 sequence: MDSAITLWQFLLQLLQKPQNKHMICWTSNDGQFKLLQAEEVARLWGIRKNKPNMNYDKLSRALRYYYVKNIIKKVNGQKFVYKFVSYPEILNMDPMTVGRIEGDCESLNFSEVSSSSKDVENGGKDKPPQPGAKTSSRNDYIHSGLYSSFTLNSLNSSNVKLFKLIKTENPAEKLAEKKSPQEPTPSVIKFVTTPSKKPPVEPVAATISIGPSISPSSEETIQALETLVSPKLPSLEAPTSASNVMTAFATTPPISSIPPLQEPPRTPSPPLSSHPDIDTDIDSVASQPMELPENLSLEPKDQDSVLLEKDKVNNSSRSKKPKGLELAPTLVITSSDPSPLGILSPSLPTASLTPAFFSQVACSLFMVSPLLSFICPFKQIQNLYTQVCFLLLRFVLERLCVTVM
# Procedure, shortened: (§1)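 Human transcription factors fused to GST were expressed in yeast, captured on glutathione beads, given DNA barcodes and pooled with a GST-only negative control. Pools were incubated with 200 nmole of a 16-mer random double-stranded DNA library in Tris/NaCl/DTT/glycerol buffer at room temperature for 30 min. They were then washed, crosslinked with 0.1% formaldehyde, proximity-ligated (BsaI/T4 ligase, 1 h, 37 °C), PCR-amplified and sequenced on an Illumina NextSeq500. Binding signal is each 6-mer's read frequency for a factor divided by its frequency for the GST control.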
# ETV2 = target: T2, ETV2 (Homo sapiens, UniProt O00321 1-342)
# T2 sequence: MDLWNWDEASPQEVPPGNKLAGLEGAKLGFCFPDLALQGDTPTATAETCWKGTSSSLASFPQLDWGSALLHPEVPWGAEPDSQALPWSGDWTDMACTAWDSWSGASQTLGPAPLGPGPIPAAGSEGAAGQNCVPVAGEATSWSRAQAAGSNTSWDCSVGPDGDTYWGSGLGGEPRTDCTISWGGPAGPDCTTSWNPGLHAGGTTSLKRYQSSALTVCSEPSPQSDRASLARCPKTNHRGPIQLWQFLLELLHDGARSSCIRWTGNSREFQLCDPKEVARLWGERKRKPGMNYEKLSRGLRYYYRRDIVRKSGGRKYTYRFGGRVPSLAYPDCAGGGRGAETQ
# Procedure, shortened: as §1
# ETV3L = target: T3, ETV3L (Homo sapiens, UniProt Q6ZN32 1-361)
# T3 sequence: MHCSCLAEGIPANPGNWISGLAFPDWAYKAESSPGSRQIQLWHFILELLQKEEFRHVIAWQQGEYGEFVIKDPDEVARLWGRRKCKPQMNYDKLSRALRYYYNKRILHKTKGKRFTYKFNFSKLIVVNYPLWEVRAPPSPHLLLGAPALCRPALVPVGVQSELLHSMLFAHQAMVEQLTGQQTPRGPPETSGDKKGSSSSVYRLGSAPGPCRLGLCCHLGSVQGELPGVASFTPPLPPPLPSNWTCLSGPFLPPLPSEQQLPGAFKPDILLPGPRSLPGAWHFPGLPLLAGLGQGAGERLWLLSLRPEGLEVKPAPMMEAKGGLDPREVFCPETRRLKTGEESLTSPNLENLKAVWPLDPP
# Procedure, shortened: as §1
# ETV7 = target: T4, ETV7 (Homo sapiens, UniProt Q9Y603 1-341)
# T4 sequence: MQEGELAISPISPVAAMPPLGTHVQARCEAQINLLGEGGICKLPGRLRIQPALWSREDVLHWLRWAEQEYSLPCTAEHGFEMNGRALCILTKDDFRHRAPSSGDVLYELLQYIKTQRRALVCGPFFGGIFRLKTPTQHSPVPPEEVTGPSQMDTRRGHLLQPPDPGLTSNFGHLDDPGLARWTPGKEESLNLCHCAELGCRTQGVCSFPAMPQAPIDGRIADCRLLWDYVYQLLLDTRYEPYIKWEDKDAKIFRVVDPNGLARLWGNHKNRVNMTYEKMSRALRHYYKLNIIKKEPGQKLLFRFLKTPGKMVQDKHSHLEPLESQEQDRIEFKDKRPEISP
# Procedure, shortened: as §1
# ETV3 = target: T5, ETV3 (Homo sapiens, UniProt P41162-2 1-143)
# T5 sequence: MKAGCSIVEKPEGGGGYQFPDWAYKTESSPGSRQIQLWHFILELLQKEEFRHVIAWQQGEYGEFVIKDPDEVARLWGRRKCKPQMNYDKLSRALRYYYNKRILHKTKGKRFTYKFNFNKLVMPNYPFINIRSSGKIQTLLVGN
# Procedure, shortened: as §1
# GABPA = target: T6, GABPA (Homo sapiens, UniProt Q06546 1-454)
# T6 sequence: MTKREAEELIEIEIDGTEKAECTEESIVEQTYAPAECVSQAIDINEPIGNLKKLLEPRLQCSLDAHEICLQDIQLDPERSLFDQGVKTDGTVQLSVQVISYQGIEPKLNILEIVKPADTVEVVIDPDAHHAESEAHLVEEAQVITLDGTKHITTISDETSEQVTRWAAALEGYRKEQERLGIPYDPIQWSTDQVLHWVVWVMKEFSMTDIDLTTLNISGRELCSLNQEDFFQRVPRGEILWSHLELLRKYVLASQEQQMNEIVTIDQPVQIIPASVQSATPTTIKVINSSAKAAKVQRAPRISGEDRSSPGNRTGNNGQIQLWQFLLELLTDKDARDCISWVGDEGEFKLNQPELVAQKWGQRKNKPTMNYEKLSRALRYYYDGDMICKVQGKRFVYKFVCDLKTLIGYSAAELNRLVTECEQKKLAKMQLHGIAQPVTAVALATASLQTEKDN
# Procedure, shortened: as §1
# ELK3 = target: T7, ELK3 (Homo sapiens, UniProt P41970 1-407)
# T7 sequence: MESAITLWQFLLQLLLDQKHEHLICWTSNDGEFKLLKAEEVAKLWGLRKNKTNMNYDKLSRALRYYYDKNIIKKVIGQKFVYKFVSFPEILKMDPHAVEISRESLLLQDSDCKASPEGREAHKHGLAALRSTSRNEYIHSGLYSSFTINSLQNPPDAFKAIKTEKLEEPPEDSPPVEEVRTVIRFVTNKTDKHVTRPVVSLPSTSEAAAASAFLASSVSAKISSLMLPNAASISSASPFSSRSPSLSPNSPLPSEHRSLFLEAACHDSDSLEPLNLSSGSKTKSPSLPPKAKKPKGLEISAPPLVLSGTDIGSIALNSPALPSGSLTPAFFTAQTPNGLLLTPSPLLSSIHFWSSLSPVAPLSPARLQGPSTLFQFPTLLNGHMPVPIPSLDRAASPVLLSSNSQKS
# Procedure, shortened: as §1
# ELF3 = target: T8, ELF3 (Homo sapiens, UniProt P78545 1-371)
# T8 sequence: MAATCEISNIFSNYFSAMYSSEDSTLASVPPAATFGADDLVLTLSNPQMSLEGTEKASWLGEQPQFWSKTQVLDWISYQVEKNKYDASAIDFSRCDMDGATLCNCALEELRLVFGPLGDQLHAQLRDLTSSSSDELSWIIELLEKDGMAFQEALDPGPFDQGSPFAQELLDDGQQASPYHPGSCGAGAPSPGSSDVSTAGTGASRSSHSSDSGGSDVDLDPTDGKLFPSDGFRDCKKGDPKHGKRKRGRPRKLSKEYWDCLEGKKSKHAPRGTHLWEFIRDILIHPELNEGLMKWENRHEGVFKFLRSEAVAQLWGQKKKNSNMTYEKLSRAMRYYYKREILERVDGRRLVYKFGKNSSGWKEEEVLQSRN
# Procedure, shortened: as §1
# ELK1 = target: T9, ELK1 (Homo sapiens, UniProt P19419 1-428)
# T9 sequence: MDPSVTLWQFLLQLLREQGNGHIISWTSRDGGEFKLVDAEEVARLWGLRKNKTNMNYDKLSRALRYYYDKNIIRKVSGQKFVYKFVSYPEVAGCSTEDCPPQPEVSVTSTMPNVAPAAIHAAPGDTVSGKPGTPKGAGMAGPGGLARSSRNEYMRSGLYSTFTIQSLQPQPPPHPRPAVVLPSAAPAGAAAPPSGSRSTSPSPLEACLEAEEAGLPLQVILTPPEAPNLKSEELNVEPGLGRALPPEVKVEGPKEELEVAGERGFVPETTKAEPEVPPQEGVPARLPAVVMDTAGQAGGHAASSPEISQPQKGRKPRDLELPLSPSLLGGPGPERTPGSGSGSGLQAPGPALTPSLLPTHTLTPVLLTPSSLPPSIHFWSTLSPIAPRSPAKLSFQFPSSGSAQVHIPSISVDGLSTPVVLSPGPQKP
# Procedure, shortened: as §1
# ERG = target: T10, ERG (Homo sapiens, UniProt P11308 1-479)
# T10 sequence: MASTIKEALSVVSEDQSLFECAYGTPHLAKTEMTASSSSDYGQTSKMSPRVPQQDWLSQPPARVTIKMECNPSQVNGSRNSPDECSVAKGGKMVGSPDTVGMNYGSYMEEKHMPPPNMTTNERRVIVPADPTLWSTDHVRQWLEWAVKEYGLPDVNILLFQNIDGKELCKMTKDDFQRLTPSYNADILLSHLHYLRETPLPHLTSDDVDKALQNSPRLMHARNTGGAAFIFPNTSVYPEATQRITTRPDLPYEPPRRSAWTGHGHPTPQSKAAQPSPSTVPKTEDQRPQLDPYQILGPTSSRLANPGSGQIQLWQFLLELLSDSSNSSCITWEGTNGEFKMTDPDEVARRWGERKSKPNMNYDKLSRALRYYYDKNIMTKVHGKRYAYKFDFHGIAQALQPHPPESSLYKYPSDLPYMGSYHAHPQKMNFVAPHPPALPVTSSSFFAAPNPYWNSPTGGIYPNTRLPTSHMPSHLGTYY
# Procedure, shortened: as §1
# SPIB = SPIB (Homo sapiens, UniProt Q01892 1-262)
# Procedure, shortened: as §1
# SPDEF = target: T11, SPDEF (Homo sapiens, UniProt O95238 1-335)
# T11 sequence: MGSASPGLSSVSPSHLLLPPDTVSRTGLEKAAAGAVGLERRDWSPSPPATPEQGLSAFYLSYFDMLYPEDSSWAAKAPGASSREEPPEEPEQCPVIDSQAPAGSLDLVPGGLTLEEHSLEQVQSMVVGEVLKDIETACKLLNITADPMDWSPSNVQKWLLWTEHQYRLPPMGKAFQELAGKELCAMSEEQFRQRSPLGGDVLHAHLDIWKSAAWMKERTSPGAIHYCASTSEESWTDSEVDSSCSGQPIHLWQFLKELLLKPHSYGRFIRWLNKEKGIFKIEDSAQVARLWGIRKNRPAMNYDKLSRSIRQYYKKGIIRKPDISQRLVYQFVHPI
# Procedure, shortened: as §1
# ELF5 = target: T12, ELF5 (Homo sapiens, UniProt Q9UKW6-2 1-255)
# T12 sequence: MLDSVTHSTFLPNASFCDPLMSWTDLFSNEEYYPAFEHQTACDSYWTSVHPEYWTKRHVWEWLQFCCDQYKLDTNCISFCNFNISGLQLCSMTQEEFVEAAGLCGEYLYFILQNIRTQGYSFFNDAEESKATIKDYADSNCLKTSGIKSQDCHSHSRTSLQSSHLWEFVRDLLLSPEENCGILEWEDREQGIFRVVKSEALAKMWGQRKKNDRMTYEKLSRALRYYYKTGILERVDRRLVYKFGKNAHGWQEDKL
# Procedure, shortened: as §1
# SPIB, sequence (Q01892 whole entry): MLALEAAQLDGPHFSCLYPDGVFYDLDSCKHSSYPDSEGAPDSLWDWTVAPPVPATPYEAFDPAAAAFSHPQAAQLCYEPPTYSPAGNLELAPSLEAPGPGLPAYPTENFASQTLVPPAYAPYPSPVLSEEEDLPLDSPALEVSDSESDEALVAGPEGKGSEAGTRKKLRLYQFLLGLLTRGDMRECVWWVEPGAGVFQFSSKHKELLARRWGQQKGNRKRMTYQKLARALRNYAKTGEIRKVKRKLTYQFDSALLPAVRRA
sequence,measurement,setting,value
GGCCTG,binding signal,ELK4,"1.08 fold enrichment (6-mer frequency, TF over GST control)"
same,binding signal,ETV2,"1.06 fold enrichment (6-mer frequency, TF over GST control)"
same,binding signal,ETV3L,"1.04 fold enrichment (6-mer frequency, TF over GST control)"
same,binding signal,ETV7,"1.03 fold enrichment (6-mer frequency, TF over GST control)"
GTAGCG,binding signal,ELK4,"1.01 fold enrichment (6-mer frequency, TF over GST control)"
same,binding signal,ETV3,"1.01 fold enrichment (6-mer frequency, TF over GST control)"
CAAGCC,binding signal,GABPA,"1.03 fold enrichment (6-mer frequency, TF over GST control)"
same,binding signal,ELK3,"1.06 fold enrichment (6-mer frequency, TF over GST control)"
same,binding signal,ELK4,"1.07 fold enrichment (6-mer frequency, TF over GST control)"
same,binding signal,ETV2,"1.06 fold enrichment (6-mer frequency, TF over GST control)"
same,binding signal,ELF3,"1.12 fold enrichment (6-mer frequency, TF over GST control)"
same,binding signal,ETV7,"1.02 fold enrichment (6-mer frequency, TF over GST control)"
same,binding signal,ETV3,"1.02 fold enrichment (6-mer frequency, TF over GST control)"
GATCCG,binding signal,ELK1,"1.01 fold enrichment (6-mer frequency, TF over GST control)"
same,binding signal,ERG,"1.04 fold enrichment (6-mer frequency, TF over GST control)"
same,binding signal,SPIB,"1.05 fold enrichment (6-mer frequency, TF over GST control)"
same,binding signal,ELK4,"1 fold enrichment (6-mer frequency, TF over GST control)"
same,binding signal,SPDEF,"1.65 fold enrichment (6-mer frequency, TF over GST control)"
same,binding signal,ELF5,"1.02 fold enrichment (6-mer frequency, TF over GST control)"
